Measured values reported in PubChem BioAssay (NCATS).
Records with an inconclusive call do not appear. Unmarked numbers belong to inactive results. The source made the active and inactive calls. Calls come from the whole dose curve; as a rule, active = well fitted cell-killing curve with a large enough effect; inconclusive = small, poorly fitted or top-dose-only effect, or effect the other way; inactive = no such curve, though single readings can be large or run the other way.

Assay: Viability qHTS for spleen associated tyrosine kinase inhibitor (SYKi) naive MV4-11 cells (AID 1963823); note: nearly all actives have a fitted effect of over 40% in size
Details: MV4-11 AML viability, CellTiter-Glo luminescence, 72 h; series mostly up to 45 µM; viability (% of control): at the top concentration
Summary of the method: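 Compounds were dispensed acoustically onto plates, MV4-11 cells (SYKi-naive) added at 500 per well, and plates incubated 72 hr at 37 C. CellTiter-Glo was added and luminescence measured after 10 min.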
Potency is the fitted concentration of half-maximal effect.

Structure (SMILES)	viability (% of control)	Potency
CC12CCC3c4ccc(O)cc4CCC3C1CCC2OC1OC(C(=O)O)C(O)C(O)C1O (stereo unspecified)	72.8%	–
CC(=O)O[C@H]1CC[C@@]2(C)C(CC[C@@H](C)[C@]23Cc2c(O)cc4c(c2O3)CN([C@@H](CCC(=O)O)C(=O)O)C4=O)C1(C)C (stereo partly specified)	83.6% [at 17.3 µM]	–
CC(C)[C@@H](C)/C=C/[C@@H](C)[C@H]1CC[C@H]2C3=CC=C4C[C@@H](O)CC[C@]4(C)[C@H]3CC[C@]12C	89.9% [at 17.3 µM]	–
C=Cc1cc(O)cc2nc(-c3ccc(O)c(F)c3)oc12	–	23.5 µM (active)
CC(C)CC1OC(=O)C2CCCN2C(=O)CCNC(=O)C(Cc2ccccc2)NC(=O)C(C(C)C)N(C)C(=O)C(C(C)C)N(C)C1=O (stereo unspecified)	59.1% [at 17.3 µM]	–
Cc1ccc(Cl)cc1N(CC(=O)Nc1c(F)cccc1F)S(C)(=O)=O	–	5.17 µM (active)
C=CC1(C)CC2CCC3C(C)(C(=O)O)CCCC3(C)C2=CC1=O (stereo unspecified)	78.4%	–
C=CC(=O)N1CCC[C@@H](n2nc(-c3cccc(C(=O)Nc4ccc(C(C)C)c(C)c4)c3)c3c(N)ncnc32)C1	–	1.46 µM (active)
CC1=CC(=O)CC(C)(C)C1/C=C/C(C)O[C@@H]1O[C@H](CO)[C@@H](O)[C@H](O)[C@H]1O[C@@H]1OC[C@](O)(CO)[C@H]1O (stereo partly specified)	82.4% [at 17.3 µM]	–
O=C(OC[C@@]1(O)CO[C@@H](O[C@H]2[C@H](Oc3ccc(O)cc3)O[C@H](CO)[C@@H](O)[C@@H]2O)[C@@H]1O)c1ccc(O)cc1	90.1% [at 17.3 µM]	–
CC(C)CC(=O)O[C@@H]1OC=C(CO[C@@H]2O[C@H](CO[C@@H]3O[C@H](CO)[C@@H](O)[C@H](O)[C@H]3O)[C@@H](O)[C@H](O)[C@H]2O)[C@H]2C[C@H](O)[C@@H](CO)[C@@H]12	87.5% [at 17.3 µM]	–
